The list is not random: actives were taken first. Their share in the collection is about 27%.
CYP2C19 activ: activators of human cytochrome P450 2C19 | P33261 | recombinant CYP2C19, luciferin-H EGE luminescence; stronger effect = higher value; 0 = fully inhibited enzyme, 1 = untreated enzyme | activation factor at 5 µM | 96,000 tested, under 10 active | AID 1025;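 active means activation factor of at least 2 at 5 µM in the primary screen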;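 further: 0 = wells with 2.5 mM tranylcypromine and 1 = vehicle-only wells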
CYP2C9 inh: inhibitors of human CYP2C9; P11712; CYP2C9 Supersomes, luciferin-H conversion, luminescence; inhibition, % at 5 µM; 96,000 tested, 20% active;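 active means blocking of liver enzyme CYP2C9 beyond about 50% at 5 µM, limit read from the data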
CYP2C9 act: increases human cytochrome P450 2C9 activity. activation factor at 5 µM. recombinant CYP2C9, luciferin-H conversion, luminescence; stronger effect = higher value; factor 1 = untreated enzyme, 0 = blocked. 96,000 tested, 1.4% active;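 active means activation factor of 2 or more for CYP2C9 at a 5 µM dose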;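 further: 0 = sulfaphenazole-blocked wells and 1 = vehicle-only wells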
CYP2C19 inhib: inhibitors of human CYP2C19; P33261; CYP2C19 Supersomes, luciferin-H EGE luminescence, 30 min; inhibition, % at 5 µM; 96,000 tested, 21% active;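 active means CYP2C19 inhibition above a set limit at 5 µM in the primary screen, cut at about 50% in these data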;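 further: plate controls were negative control wells for no effect and 2.5 mM tranylcypromine positive control for full effect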
EphB4 ephrin blk: antagonists of human EphB4-ephrin-B2 interaction | AID 720 | 97,000 tested, 0.15% active | P54760 | inhibition, % at 7 µM | EphB4 LBD / TNYL-RAW-Alexa532 peptide, fluorescence polarization;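 active means inhibition above the screen-wide mean inhibition plus 3 SD, cut at about 15% in these data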;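 further: 0% = DMSO wells and 100% = excess unlabeled TNYL-RAW peptide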
Target sequence (P54760 whole entry, looked up, the tested form may be a part): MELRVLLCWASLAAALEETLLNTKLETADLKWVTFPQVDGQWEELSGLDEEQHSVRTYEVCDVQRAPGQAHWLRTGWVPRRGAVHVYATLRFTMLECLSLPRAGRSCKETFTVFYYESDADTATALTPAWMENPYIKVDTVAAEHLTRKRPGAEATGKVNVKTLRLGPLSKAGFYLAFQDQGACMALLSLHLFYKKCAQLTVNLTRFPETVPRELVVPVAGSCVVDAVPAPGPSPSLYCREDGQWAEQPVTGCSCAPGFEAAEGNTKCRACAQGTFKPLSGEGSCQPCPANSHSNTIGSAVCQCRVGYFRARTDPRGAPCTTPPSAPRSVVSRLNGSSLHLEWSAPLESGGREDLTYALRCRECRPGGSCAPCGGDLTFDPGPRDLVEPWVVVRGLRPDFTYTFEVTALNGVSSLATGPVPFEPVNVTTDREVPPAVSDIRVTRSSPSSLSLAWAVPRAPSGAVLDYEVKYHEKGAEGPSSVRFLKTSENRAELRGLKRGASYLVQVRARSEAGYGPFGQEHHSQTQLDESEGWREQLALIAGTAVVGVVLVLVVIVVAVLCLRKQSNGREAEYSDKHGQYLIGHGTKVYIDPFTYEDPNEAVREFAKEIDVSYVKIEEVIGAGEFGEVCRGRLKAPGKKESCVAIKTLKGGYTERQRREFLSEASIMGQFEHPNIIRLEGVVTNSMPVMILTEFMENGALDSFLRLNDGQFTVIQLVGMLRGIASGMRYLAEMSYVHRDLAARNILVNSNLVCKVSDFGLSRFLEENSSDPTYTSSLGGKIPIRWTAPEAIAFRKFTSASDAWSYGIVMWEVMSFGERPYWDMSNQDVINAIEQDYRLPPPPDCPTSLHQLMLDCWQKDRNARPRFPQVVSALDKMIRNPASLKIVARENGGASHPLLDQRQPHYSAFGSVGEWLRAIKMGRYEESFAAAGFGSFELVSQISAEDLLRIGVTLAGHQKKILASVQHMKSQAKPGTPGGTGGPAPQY
* hit, by the source's call; . = no result given.

SMILES | CYP2C19 activ | CYP2C9 inh | CYP2C9 act | CYP2C19 inhib | EphB4 ephrin blk
Cc1cc(C(=O)CSc2nnnn2C)c(C)n1CCc1ccc(F)cc1 | 0.3 | 14.6 | 0.9 | 65.1* | -0.9
CC(C)c1ccc(CC(C)C2C3=C(CCCC3=O)OC3=C2C(=O)CCC3)cc1 (stereo not given) | 0 | 96.7* | 0 | 98.8* | 0.6
COc1ccc(/C=N/N=C2/NC(=O)C(c3ccccc3)(c3ccccc3)S2)cc1 | 0.9 | 81.5* | 0.2 | 5.2 | 5.4
O=C(c1cc(-c2cccc(O)c2)on1)N1CCCCC1 | 0.5 | -93.3 | 1.9 | 51.0* | .
O=c1oc(-c2ccccc2)nc2sc3c(c12)CCCC3 | 0.8 | 7.8 | 0.9 | 19.5 | -2.3
CCOC(=O)N1CCN(S(=O)(=O)N(C)C)CC1 | 0.9 | -8.0 | 1.1 | 10.5 | 4.4
O=C(NC1(C(F)(F)F)NC(=O)N(Cc2cccnc2)C1=O)c1ccc(F)cc1 (stereo not given) | 0.7 | 31.4 | 0.7 | 34.3 | -1.4
CC(=O)N(CC(C)(C)CC=C(C)C)c1ccccc1 | 0.5 | 13.1 | 0.9 | 51.5* | .
COc1ccc(NC(=O)Cn2nc3n(c2=S)CCC3)cc1 | 0.9 | 7.2 | 0.9 | 7.6 | -7.6
CN1CCN(C(=O)c2cnn(-c3ccccc3)c2NC(=O)c2cccs2)CC1 | 1 | 3.9 | 1 | 2.1 | .
CCOC(=O)Cn1c(-c2cccnc2Cl)nc2cc(C)c(C)cc21 | 1 | 5.9 | 0.9 | -3.8 | 2.3
Oc1c(CN2CCCCC2)cc(COCc2ccccc2)c2cccnc12 | 1 | 14.9 | 0.9 | 3.4 | 19.8*
CCSc1nnc(NC(=O)c2csc3c2CCCC3)s1 | 1 | 0.5 | 1 | -2.2 | -6.9
COc1ccccc1CNC(=O)CC(NS(=O)(=O)c1ccc(C)cc1)c1ccco1 (stereo not given) | 0.6 | -57.9 | 1.6 | 44.0 | -1.9
O=C1CSC(=O)N1CC(O)COc1ccc(Cl)cc1 (stereo not given) | 0.5 | 23.3 | 0.8 | 53.6* | -2.8
COc1nc(NS(=O)(=O)c2ccc(C)cc2)nc(C)c1Cl | 0.3 | 71.0* | 0.3 | 68.0* | -1.3
CC(C)C(=O)Nc1ncc(C(F)(F)F)cc1Cl | 1.1 | 7.1 | 0.9 | -7.5 | 1.4
COc1cc(/C=N/n2cnnc2)ccc1OCc1ccc(C)cc1 | 0.5 | 69.6* | 0.3 | 48.6 | 0.1
CCCN(CCC)CCCNC(=O)CC1Nc2ccccc2NC1=O (stereo not given) | 1 | -41.1 | 1.4 | 1.3 | -4.6
Cc1ccc(NC(=O)CSc2nc3ccccc3c(=O)n2CCCN2CCCCC2)cc1C | 0.5 | 63.1* | 0.4 | 48.2 | -0.2
Cc1[nH]c2ccccc2c1Cc1nnc(SCC(=O)NCc2ccco2)o1 | 0.5 | -157.7 | 2.6* | 46.7 | .
COc1ccc(N2CCN(C(=O)CCCn3c(=O)[nH]c4cc(Cl)ccc4c3=O)CC2)cc1 | 0.7 | 52.8* | 0.5 | 28.7 | -3.7
COc1ccc(OC)c(NC(=O)CSCC(=O)O)c1 | 0.9 | -4.5 | 1 | 10.2 | .
COc1cc(C(=O)Sc2ccc(C)cc2)cc(OC)c1OC | 0.8 | 6.9 | 0.9 | 18.6 | 4.0
CCOC(=O)COc1ccc(C(=O)c2ccccc2)c(O)c1 | 0.9 | -3.6 | 1 | 8.5 | -1.4
SMILES | CYP2C19 activ | CYP2C9 inh | CYP2C9 act | CYP2C19 inhib | EphB4 ephrin blk
COc1ccc(S(=O)(=O)N(CCc2ccccc2)CC(=O)O)cc1Cl | 1 | 12.4 | 0.9 | 1.6 | 4.5
Cc1ccccc1Cn1ccc(NC(=O)c2cnn3c(C(F)(F)F)cc(-c4ccco4)nc23)n1 | 0.5 | 60.6* | 0.4 | 48.2 | 3.6
Cn1c2ccccc2c2nnc(SC3CCOC3=O)nc21 (stereo not given) | 1 | -10.5 | 1.1 | -3.4 | -4.1
COc1cc2c(cc1OC)CN(C(=O)COc1ccc(C)c(C)c1)CC2 | 0.3 | 62.4* | 0.4 | 72.4* | 10.4
O=C(CCC(=O)N1CCN(c2ccccn2)CC1)Nc1nnc(C2CCCCC2)s1 | 0.8 | 9.8 | 0.9 | 16.4 | .
O=C(NCc1ccccc1)c1ccc(S(=O)(=O)C(F)F)cc1 | 0.3 | 9.4 | 0.9 | 68.2* | -0.3
Cc1c(Cl)cccc1N=Cc1ccc([N+](=O)[O-])s1 | 1 | -10.9 | 1.1 | -1.0 | -5.6
CCC1CCCCN1CCCNC(=O)c1ccc2c(=O)n(Cc3ccc(OC)cc3)c(=O)[nH]c2c1 (stereo not given) | 0.9 | 8.4 | 0.9 | 8.9 | 9.8
CCN(CC)CC(=O)Nc1ccc(C)cc1Br | 0.5 | 61.5* | 0.4 | 49.9 | -1.1
Cc1ccsc1C(=O)NNC(=S)NCC(C)C | 0.1 | 27.5 | 0.7 | 91.1* | 2.9
CC(C)(Oc1ccc(Cl)cc1)C(=O)NCc1ccco1 | 0.9 | 51.6* | 0.5 | 11.4 | -5.5
Cc1ccc(-n2c(=O)[nH]c3c(C(N)=O)nc(-c4ccc(C)o4)nc32)cc1 | 1.1 | 1.4 | 1 | -8.3 | -5.0
CCS(=O)(=O)N1CCN(c2ccc([N+](=O)[O-])c(NCc3ccccc3)c2)CC1 | 0.9 | 21.3 | 0.8 | 7.3 | 1.3
O=C(Nc1cccnc1)c1ccc(Oc2ccccc2)cc1 | 0.6 | 88.6* | 0.1 | 36.0 | -3.4
O=C(Nc1nc2ccccc2n1CCOc1ccc(Cl)cc1)c1ccco1 | 1 | 9.7 | 0.9 | 2.5 | 4.2
Cc1ccccc1CSc1nc2n(n1)C(c1cccs1)C1=C(CCCC1=O)N2 (stereo not given) | 0.8 | 58.3* | 0.4 | 16.8 | -3.4
CCc1ccc(-c2cn3nc(C)c(C)nc3n2)cc1 | . | . | . | . | -4.1
CCOc1ccccc1CNCCO | . | . | . | . | 1.8
Cc1ccc2c(c1)nnn2C1CCN(CC(=O)NCCc2ccccc2)CC1 | 0.5 | 35.2 | 0.6 | 52.2* | 9.7
C=CCNc1nc(SC)nc2ccsc12 | 0.9 | -128.7 | 2.3* | 11.5 | 2.0
Cc1cc(C(=O)OCC(=O)c2ccc(Br)s2)c(C)o1 | 0.5 | 32.7 | 0.7 | 46.2 | -5.6
CCOC(=O)CSc1cc(=O)n(CC)c2ccccc12 | 1 | -9.1 | 1.1 | -0.2 | -4.3
COc1cc(C2C(C(=O)OC(C)C)=C(C)Nc3[nH]c(=O)[nH]c(=O)c32)ccc1O (stereo not given) | 0.2 | 49.8 | 0.5 | 81.6* | 6.1
C#CCn1c(=NC(=O)c2ccc(Br)s2)sc2cccc(OC)c21 | 1 | -72.3 | 1.7 | 1.0 | 2.2
Cc1ccc(C)c(N2CCN(S(=O)(=O)c3ccc4[nH]c(=O)c(=O)[nH]c4c3)CC2)c1 | 0.8 | 66.5* | 0.3 | 16.2 | -2.0
c1ccc(C(Cc2nc(-c3ccncc3)no2)c2ccccc2)cc1 | 0 | 90.5* | 0.1 | 98.5* | 2.4

High-throughput results from PubChem.
